According to PubChem BioAssay AID1159580 (chemical genetic matrix, 2015):
Hit rate of the full screen: of about 5,500 compounds, about 2,000 (36%) were called active. Inconclusive results (about 18%) are left out. Rule as the data show it: active = normalized growth mostly below about 0.91 (no sharp cut-off); inconclusive = no clear call, values can overlap the other calls; inactive = mostly above about 0.92. Some of the results follow.

Test: chemical genetic growth profiling, strain panel (AID 1159580);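 also: tested at 20 µM; growth read once vehicle control cultures reached saturation at 30 °C; 1 = growth at the plate median or of vehicle wells; lower values mean less growth of the strain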
Details: S. cerevisiae deletion strains, growth OD

Measured: normalized growth

Oc1ccc2c3c1O[C@H]1c4[nH]c5ccccc5c4C[C@@]4(O)C(C2)N(CC2CC2)CCC314 (stereo not given in full)
inactive: locus YAL013W, strain DEP1, stronger effect = lower value 0.989 | locus YAL040C, strain CLN3, stronger effect = lower value 1 | locus YCL061C, strain MRC1 (second series), stronger effect = lower value 1.01 | locus YDR363W, strain ESC2, stronger effect = lower value 1.02 | locus YER002W, strain NOP16, stronger effect = lower value 1.02 | locus YGR078C, strain PAC10, stronger effect = lower value 1.02 | locus YMR263W, strain SAP30, stronger effect = lower value 1.01 | locus YMR307W, strain GAS1, stronger effect = lower value 0.993 | locus YNL175C, strain NOP13, stronger effect = lower value 1.02 | locus YNL197C, strain WHI3, stronger effect = lower value 1 | locus YNL224C, strain SQS1, stronger effect = lower value 1.01 | locus YNL322C, strain KRE1, stronger effect = lower value 0.999 | locus YOR083W, strain WHI5 (second series), stronger effect = lower value 1.01 | locus YPL055C, strain LGE1, stronger effect = lower value 0.987

Fc1ccc(NC(=S)N2CCCN(Cc3ccc(Cl)cc3Cl)CC2)cc1
active: locus YLR113W, strain HOG1, stronger effect = lower value 0.821
inactive: locus YAR019C, strain CDC15, stronger effect = lower value 0.989 | locus YBL105C, strain PKC1, stronger effect = lower value 0.984 | locus YBR135W, strain CKS1, stronger effect = lower value 0.992 | locus YBR136W, strain MEC1, stronger effect = lower value 0.985 | locus YBR160W, strain CDC28, stronger effect = lower value 0.982 | locus YDL017W, strain CDC7, stronger effect = lower value 0.982 | locus YDL028C, strain MPS1, stronger effect = lower value 0.99 | locus YDL101C, strain DUN1, stronger effect = lower value 0.985 | locus YDL108W, strain KIN28, stronger effect = lower value 0.992 | locus YDL132W, strain cdc53, stronger effect = lower value 0.989 | locus YDL214C, strain PRR2, stronger effect = lower value 0.987 | locus YDR052C, strain DBF4, stronger effect = lower value 0.986 | locus YDR054C, strain cdc34, stronger effect = lower value 0.982 | locus YDR226W, strain ADK1, stronger effect = lower value 0.973 | locus YDR477W, strain SNF1, stronger effect = lower value 1 | locus YER123W, strain YCK3, stronger effect = lower value 1.02 | locus YER133W, strain GLC7, stronger effect = lower value 1 | locus YFL009W, strain cdc4, stronger effect = lower value 0.992 | locus YFL029C, strain CAK1, stronger effect = lower value 0.979 | locus YFR003C, strain YPI1, stronger effect = lower value 0.984 | locus YFR019W, strain FAB1, stronger effect = lower value 0.998 | locus YFR028C, strain CDC14, stronger effect = lower value 0.997 | locus YGR040W, strain KSS1, stronger effect = lower value 1.01 | locus YGR052W, strain FMP48, stronger effect = lower value 1.09 | locus YGR092W, strain DBF2, stronger effect = lower value 1.01 | locus YHR030C, strain SLT2, stronger effect = lower value 0.903 | locus YHR079C, strain IRE1, stronger effect = lower value 0.964 | locus YHR082C, strain KSP1, stronger effect = lower value 1.15 | locus YHR205W, strain SCH9, stronger effect = lower value 0.989 | locus YIL147C, strain SLN1, stronger effect = lower value 0.977 | locus YJL095W, strain BCK1, stronger effect = lower value 1.02 | locus YJL128C, strain PBS2, stronger effect = lower value 0.959 | locus YJL157C, strain FAR1, stronger effect = lower value 1.01 | locus YJR016C, strain ILV3, stronger effect = lower value 0.992 | locus YJR066W, strain TOR1 (second series), stronger effect = lower value 0.966 | locus YJR066W, strain TOR1, stronger effect = lower value 1.11 | locus YKL048C, strain ELM1, stronger effect = lower value 0.981 | locus YKL067W, strain YNK1, stronger effect = lower value 0.989 | locus YKL101W, strain HSL1, stronger effect = lower value 0.987 | locus YKL193C, strain SDS22, stronger effect = lower value 0.994 | locus YKL203C, strain TOR2, stronger effect = lower value 1.05 | locus YLR133W, strain CKI1, stronger effect = lower value 1.01 | locus YLR403W, strain SFP1, stronger effect = lower value 1.01 | locus YML070W, strain DAK1, stronger effect = lower value 1 | locus YMR001C, strain CDC5, stronger effect = lower value 0.992 | locus YMR205C, strain PFK2 (second series), stronger effect = lower value 0.994 | locus YMR277W, strain FCP1, stronger effect = lower value 0.992 | locus YNL006W, strain LST8, stronger effect = lower value 0.987 | locus YNL020C, strain ARK1, stronger effect = lower value 1 | locus YNL161W, strain CBK1, stronger effect = lower value 0.98 | locus YNL183C, strain NPR1, stronger effect = lower value 1.09 | locus YNL207W, strain RIO2, stronger effect = lower value 0.984 | locus YNL222W, strain SSU72, stronger effect = lower value 0.992 | locus YNL307C, strain MCK1 (second series), stronger effect = lower value 1 | locus YOL078W, strain AVO1, stronger effect = lower value 0.996 | locus YOL136C, strain PFK27, stronger effect = lower value 1.01 | locus YOR061W, strain CKA2, stronger effect = lower value 1.01 | locus YOR119C, strain RIO1, stronger effect = lower value 1.08 | locus YOR231W, strain MKK1, stronger effect = lower value 0.985 | locus YOR329C, strain SCD5, stronger effect = lower value 0.986 | locus YPL031C, strain PHO85, stronger effect = lower value 1.02 | locus YPL153C, strain RAD53, stronger effect = lower value 1.02 | locus YPL204W, strain HRR25, stronger effect = lower value 0.982 | locus YPL209C, strain IPL1, stronger effect = lower value 0.983 | locus YPL256C, strain CLN2, stronger effect = lower value 0.888 | locus YPR025C, strain CCL1, stronger effect = lower value 0.987 | locus YPR106W, strain ISR1, stronger effect = lower value 0.99 | locus YPR111W, strain DBF20, stronger effect = lower value 0.975 | strain NNK1, stronger effect = lower value 0.983 | strain TSCII, stronger effect = lower value 0.984
